In the library only some 7.9% were active in any assay of this set; here they are far more common.
LASV entry inh = blocks Lassa virus binding to or entry into cells; 300,000 tested, 1.2% active; Potency, µM (top dose mostly 37.9 µM), for the others: top-dose activity change, negative = inhibition, hits mostly inhibitors; Lassa virus pseudotype entry inhibition, cell reporter; calls by dose curve; tested in HEK293 cells; also: potency is read from the fitted curve at half-maximal effect; nearly all actives have a fitted effect of over 50% in size
Marburg entry inh = blocks Marburg virus binding to or entry into cells | Marburg virus pseudotyped entry inhibition, cell reporter | Potency, µM (series often up to 37.8 µM), for inactives: at the highest dose activity change, negative = inhibition, most hits filed as inhibitors | 300,000 tested, 1.8% active | AID 540276; calls by dose curve; tested in HEK293 cells; also: potency is read from the fitted curve at half-maximal effect
HCV inh = HCV inhibition | Huh7.5.1 HCVcc-Cre infection, luciferase reporter, 44 h | Potency, µM (series often up to 41.8 µM), without a hit: at the top dose activity change, negative = inhibition, most hits filed as inhibitors | 340,000 tested, 3.4% active | AID 651820; active = well fitted inhibition curve with a large enough effect; inconclusive = small, poorly fitted or top-dose-only effect, or another doubt; inactive = no such curve, though single readings can be large or run the other way; also: potency is read from the fitted curve at half-maximal effect
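HCVcc-Cre virus at an moi near 0.5 was added right after compound to cells cultured 4 h from seeding (1,000 cells/well). Luciferase activity was determined 44 h later, 15 min after substrate addition at RT.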
HCMV inh = blocks human cytomegalovirus replication | HFF cells, HCMV-luciferase reporter, 72 h; stronger effect = lower value | activity change, negative = inhibition, % at 57.5 µM | AID 1259415 | 410,000 tested, 4.5% active; in the data active = activity change below about -60%; inconclusive = no clear call, values can overlap the other calls; inactive = above about -39%
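After 16 h attachment at 37C, HFF cells received test compound and HCMV-luciferase (1 PFU/cell); reporter luminescence read 72 h later, data normalized against buffer-only and known inhibitor Salinomycin.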
FMDV inh = blocks foot and mouth disease virus. FMDV antiviral cell-based qHTS. Potency, µM (doses to about 57.9 µM), without a hit: at the top dose activity change, negative = inhibition, hits mostly inhibitors. 410,000 tested, 1.2% active. AID 1159524; calls by dose curve; tested in HEK293T cells; also: read-out not given here; potency is read from the fitted curve at half-maximal effect; nearly all actives have a fitted effect of over 45% in size
An asterisk follows results filed as active; u = inconclusive; x = no result shown; ! = a repeat was not active; [ ] = another dose, or the depositor's remark. % is scaled to controls: 0 for no effect and ±100 for the full control effect.

SMILES	LASV entry inh	Marburg entry inh	HCV inh	HCMV inh	FMDV inh
CCOC(=O)Cc1csc(NC(=S)NC(=O)c2ccccc2)n1	0%	7%	-9%	-65*	0%
CCN(CC)CCC(=O)N1c2ccccc2Sc2ccc(Cl)cc21	x	x	u	u	-20%
Cc1ccc2nc3n(c(=O)c2c1)-c1cc2ccccc2cc1C(=O)NC3Cc1ccc(O)cc1 (stereo not given)	x	x	x	-92*	u
O=C(NCCCN1CCOCC1)c1ccc(Cl)c(S(=O)(=O)N2CCCCCC2)c1	-27%	u	u	-81*	-21%
CCOc1ccc(C(=O)CCC(=O)NCC(=O)Nc2ccc(F)c(F)c2F)cc1	x	x	x	26	-13%
N/C(=N\O)c1cn(Cc2ccccc2Cl)c2ccccc12	-16%	u	-19%	-71*	u
O=C1NC(Cc2ccc(O)cc2)c2nc3cc(F)c(F)cc3c(=O)n2-c2cc3ccccc3cc21 (stereo not given)	x	x	x	-19	u
N#Cc1cccc(NC(=O)C2CCN(S(=O)(=O)c3ccc4c(c3)CCCN4C(=O)C3CCC3)CC2)c1	u	x	x	-38	u
C[C@@H]1C[C@H]2CC(=O)N3[C@H](CC(=O)N2[C@H]1c1ccccc1)C[C@@H](C)[C@@H]3c1ccccc1	x	15%[14.2 µM]	x	x	x
C/C=C/C=[N+](\[O-])C(C)/C(=N/O)c1ccc(F)cc1 (stereo not given)	0%	11%	13%	-75*	5%
O=C(Nc1cccc2ccccc12)c1nn(C23CC4CC(CC(C4)C2)C3)cc1[N+](=O)[O-]	-15%	-16%	u	-71*	14%
COc1cccc(N2C(=O)/C(=C/c3ccc(C)o3)C(=O)NC2=S)c1	x	x	17%	29	18µM*
Cc1noc(C)c1COc1cccc(C(=O)NCCc2c[nH]c3ccccc23)c1	10µM*	u	u	29	-18%
CCOC(=O)c1cc(-c2cccs2)nc2c1c(C)nn2-c1ccccn1	-14%	u	10µM*	-86*	-14%
CCOC(=O)C1=C(c2cccc(Oc3ccccc3)c2)NC(=S)NC1C (stereo not given)	u	u	8.9µM*	u	-22%
COc1cccc(CN2CCC(n3cc(C(=O)N4CCCCC4)nn3)CC2)c1OC	x	x	x	x	-8%
COc1ccc(-c2cnc(N)nc2-c2ccc(OC)cc2)cc1	x	x	u	-4	u
CC[C@@H](C)[C@@H](CO[C@@H](Cc1ccccc1)C(=O)N[C@@H](CCS(C)(=O)=O)C(=O)OC(C)C)NC[C@@H](N)CS	x	x	x	x	-18%[39.8 µM]
CCCNC(=O)N1CC2(CN(C(C)=O)C2)c2c(n(C)c3cc(OC)ccc23)[C@H]1CO	x	x	x	3	x
OC1(c2ccc(F)cc2)CCNC1 (stereo not given)	9%	-7%	6%	-66*	12%
CC(CCc1ccccc1)NC(=O)CSc1n[nH]c(-c2ccccc2Cl)n1 (stereo not given)	-7%[46.1 µM]	x	x	5	u
COc1ccc2[nH]c3c(c2c1)CCN1C(=O)N([C@@H](C)C(=O)NCc2ccccc2)C(=O)[C@]31C	x	x	-24%	14	-1%
N#Cc1ccc(-c2ccc(OCC(=O)NCC(=O)Nc3ccc(F)c(F)c3F)cc2)cc1	2%	u	4%	-60*	0%
Cc1ccc2c(c1)N(S(=O)(=O)c1cc(-c3onc(C)c3C)ccc1C)CCO2	u	14%[46.1 µM]	5µM*	-67*!	u
CCCSc1ncc(Cl)c(C(=O)N(Cc2ccc(Cl)cc2)Cc2ccco2)n1	-24%[46.1 µM]	u	x	-66*	u
SMILES	LASV entry inh	Marburg entry inh	HCV inh	HCMV inh	FMDV inh
Cc1cc(C)cc(NC(=O)c2cnn(-c3ccccc3)c2C2CCNCC2)c1	x	x	-1%	-86*	-12%
Cc1nc2ccccc2c2oc(C(=O)Nc3ccc(C(C)C)cc3)cc12	x	x	u	-68*	u
C=CC1CN2CCC1CC2[C@@H](OC(=O)c1ccc(OC)cc1)c1ccnc2ccccc12 (stereo not given in full)	u	11µM*	20%	-20	u
Cc1ccc(CNC(=O)c2ccc(CSCc3c(F)cccc3Cl)o2)cc1	u	x	x	-6	0%
CCOC(=O)c1cnc2ccc(C)cc2c1Nc1ccc(N(CC)CC)cc1	u	u	x	-106*	0%
CCN(CC)S(=O)(=O)c1cc(C(=O)Nc2cccnc2)ccc1Cl	15%	4%	u	-21	u
CCN(CC)Cc1c[nH]c2ccccc12	-9%	-17%	-8%	63	u
Cc1ccc(NC(=O)C(=O)Nc2ccc(C)cn2)nc1	-1%[46.1 µM]	u	8%	38	19%
CC(CCc1ccccc1)NC(=O)CSc1n[nH]c(-c2ccccc2)n1 (stereo not given)	u	x	x	-28	-16%
O=C(N/N=C/c1c[nH]c2ccccc12)C1CC1(c1ccccc1)c1ccccc1 (stereo not given)	u	u	u	68	9%
CCSc1nc(-c2cccc(Cl)c2)nc2c1Cc1c(CO)cnc(C)c1O2	27%[46.1 µM]	x	x	4	-23%
CC1=C(C)/C(=N\OS(=O)(=O)c2ccccc2)C=CC1=O	u	7.9µM*	13µM*	x	11µM*
C#Cc1ccc([C@H]2C=C(C(=O)OCC=C)O[C@@H](OCCCCO)C2)cc1	x	x	11%	-67*	-8%
C=CCn1c(=O)n([C@@H]2O[C@H](CO)[C@@H](O)[C@H]2O)c2nc(N)[nH]c(=O)c21	x	x	x	x	-5%
O=C(NCc1ccccc1F)C1CCN(c2nn3cc(-c4ccc(F)cc4)nc3s2)CC1	u	x	x	0	35%
Cn1c2ccccc2c(=O)c2ccc(-c3ccc4c(c3)OCO4)cc21	x	x	u	81	-1%
CCC(CC)C(=O)Nc1ccc2nc(SCC(=O)N3c4ccccc4CC3C)sc2c1 (stereo not given)	u	u	x	-32	0%
Cc1ccc(C)c(N2CCN(CCCNC(=O)Cn3c(-c4cccs4)cc4ccccc43)CC2)c1	u	x	x	u	0%
C=CCc1ccc(OCCCCN2CCC(C)CC2)c(OC)c1	u	15µM*	u	-30	-11%
CC(=O)Nc1cccc(Nc2nc(-c3ccccc3)nc3ccccc23)c1	1%[46.1 µM]	u	6.3µM*	42	u
Cc1ccc(CSc2nc(=O)c3c(C)cc(C)nc3n2C2CC2)cc1	-11%[46.1 µM]	x	x	-101*	u
CCOC(=O)c1c(C)c(C)n(Cc2cccc(OC)c2OC)c1C	2%	-29%	u	-85*	u
Cc1noc(C)c1S(=O)(=O)N1CCc2nc(COc3ccccc3)c3c(c2C1)CO[C@@H](C)C3	x	18%[14.2 µM]	x	x	x
